Compound activity from PubChem.
Giardia killer = kills Giardia lamblia; Giardia lamblia trophozoite viability; activity change, % at 7.66 µM, hits read low; 340,000 compounds, 0.15% hits; AID 540267; in the data active = activity change below about -80%; inconclusive = between about -30% and that limit;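 note: parasites exposed to compound for two days anaerobically before the ATP read; % is set by controls: 0 for no effect and ±100 for the full control effect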
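Giardia trophozoites, 100 cells per well, were exposed to compounds for 48 hrs at 37 deg C under anaerobic conditions; viability was then read as ATP content by bioluminescence after 15-30 min at room temperature.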
uPA surface inh = cell surface uPA generation inhibition; Potency, µM (series often up to 38.3 µM), inactives show top-dose activity change, negative = inhibition, usual class: inhibitors; cell surface uPA generation assay, qHTS; AID 540303; 330,000 compounds, 0.31% hits; active = well fitted inhibition curve with a large enough effect; inconclusive = small, poorly fitted or top-dose-only effect; inactive = no such curve, though single readings can be large or run the other way; tested in mouse RAW 264.7 cells; note: potency is the fitted concentration of half-maximal effect; % is set by controls: 0 for no effect and ±100 for the full control effect; nearly all actives have a fitted effect of over 55% in size
ClpP mod = qHTS Assay for Activators of ClpP. ATP-dependent Clp protease proteolytic subunit (Bacillus subtilis (strain 168)), P80244. purified B. subtilis ClpP, FRET peptide cleavage, 20 min. Potency, µM (highest dose often 57.5 µM), without a hit: at the highest dose activity change, negative = active. 340,000 compounds, 1.9% hits; active = well fitted falling curve with a large enough effect; inconclusive = small, poorly fitted or top-dose-only effect; inactive = no such curve, though single readings can be large or run the other way; note: potency is the fitted concentration of half-maximal effect; the source files actives as falling curves though it sought activators and does not explain the sign; nearly all actives have a fitted effect of over 65% in size
Target sequence (P80244 whole entry, looked up): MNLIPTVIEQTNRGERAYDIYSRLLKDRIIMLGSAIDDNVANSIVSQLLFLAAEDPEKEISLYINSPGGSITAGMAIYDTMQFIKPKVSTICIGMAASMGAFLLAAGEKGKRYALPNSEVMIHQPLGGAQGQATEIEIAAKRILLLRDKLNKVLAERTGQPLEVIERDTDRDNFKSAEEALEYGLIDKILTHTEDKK
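Purified B. subtilis ClpP, 10 microg/mL final in Tris/HCl pH8 with KCl, BSA, glycerol and Tween-20, cleaved an Abz/nitrotyrosine-quenched decapeptide. Fluorescence (ex 320, em 430) was read at 0 and 20 min at room temperature. Delta was normalized to 5.8 microM ADEP and DMSO/no-enzyme controls.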
Mito fusion act = blocks mitochondrial division or promotes mitochondrial fusion | S. cerevisiae fusion-defective mutant growth rescue, CellTiterGlo 48 h | 320,000 compounds, 0.23% hits | Potency, µM (series often up to 46.1 µM), for the others: top-dose growth rescue (activation), usual class: activators; note: potency is the fitted concentration of half-maximal effect; % of control where 0% means no effect; nearly all actives have a fitted effect of over 45% in size
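Compounds are tested for their ability to restore growth of mitochondrial fusion-defective yeast strains at non-permissive 37C in YPEG medium over 48 hours. Viability is quantified by luciferase luminescence.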
p53 reactivation = re-activators of mutant p53; AID 504706; H1299 p53-A138V BP100-luciferase reporter, luminescence, 24 h; 320,000 compounds, 0.063% hits; Potency, µM (top dose mostly 92.2 µM), for inactives: at the top dose activity change, positive = activation, actives largely listed as activators; note: potency is the fitted concentration of half-maximal effect; % of control where 0% means no effect; nearly all actives have a fitted effect of over 45% in size
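p53-null H1299 cells stably carrying temperature-sensitive p53-A138V and a BP100-luciferase reporter were pinned with compounds (4-point, 1:5 series) and held 24 hrs at 37 deg C. Luminescence was read 10 min after detection reagent.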
B2AR arrestin = recruits beta-arrestin to the human beta2-adrenergic receptor; P07550; beta-arrestin recruitment to beta2AR, cell-based reporter; Potency, µM (highest dose often 46.1 µM), inactives show at the highest dose activation, actives largely listed as activators; 330,000 compounds, 0.02% hits; AID 492947;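 note: potency is the fitted concentration of half-maximal effect; 0% = DMSO controls and full agonism = EC100 isoproterenol or metaproterenol; nearly all actives have a fitted effect of over 65% in size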
* hit, by the source's call; ? = inconclusive; / = no result shown. A selection: hits, their analogues and other compounds. The true share with any hit is near 2.1%. Unless noted, calls come from the whole dose curve; as a rule, active = well fitted curve in the direction sought with a large enough effect; inconclusive = small, poorly fitted or top-dose-only effect, or another doubt; inactive = no such curve, though single readings can be large; an effect the other way counts as inactive or inconclusive.

SMILES	Giardia killer	uPA surface inh	ClpP mod	Mito fusion act	p53 reactivation	B2AR arrestin
CC1(C(=O)NC2CCCCC2)Cc2ccccc2C(=O)N1Cc1ccccc1Cl (centres undefined)	/	/	31.6µM*	/	/	/
CCCOc1ccccc1-c1nc(SCC(=O)c2ccccc2)n[nH]1	/	/	0.0%	/	/	/
CC(C)CC(=O)Nc1ccc(C(=O)Cn2nc(C(=O)O)c3ccccc3c2=O)cc1	-12.3	5.8%	28.2µM*	-2.0%	-2.4%	0.2%
COC(=O)Cn1c(=NC(=O)c2sc3ccccc3c2Cl)sc2cc(S(N)(=O)=O)ccc21	-9.1	3.8%	14.1µM*	-1.8%	-7.2%	0.1%
CC(C)c1cc(NCCCN2CCOCC2)n2c(nc3ccccc32)c1C#N	11.0	0.1%	28.2µM*	-2.1%	-5.7%	-0.5%
Cc1ccsc1/C=C/c1ccc2cccc(O)c2n1	-3.8	/	-3.0%	9.6%	39.8µM*	13.0%
O=[N+]([O-])c1cc(/C=N/N2CCCCC2)ccc1Cl	-12.0	0.9%	/	28.8%	?	-0.3%
CC(C)c1ccc(NC(=O)Cn2cc(S(=O)(=O)Cc3cccc(Cl)c3)c3ccccc32)cc1	/	/	0.3%	/	/	/
O=C(NCC1CCCO1)c1cccc(S(=O)(=O)N(Cc2ccccc2)c2ccccc2)c1 (centres undefined)	-0.1	1.1%	3.0%	1.3%	4.4%	-0.2%
Cc1cc(=O)oc2cc(OCCSc3nnc(-c4ccccc4)o3)ccc12	11.3	12.7%	-0.2%	1.3%	-1.8%	-0.4%
Cc1cc(Nc2ccc([N+](=O)[O-])cc2)nc2ccccc12	-4.9	3.3%	/	-3.4%	-1.9%	0.4%
Cc1c(C(=O)Nc2ccc3c(c2)OCCO3)sc2ncnc(N3CCCCC3C)c12 (centres undefined)	-2.0	-1.3%	-1.2%	11.2µM*	15.2%	-0.1%
CCC(=O)N(CCc1ccccc1)Cc1cc2cc(OC)ccc2[nH]c1=O	-22.0	-1.5%	3.6%	-4.5%	-2.1%	-0.3%
Cc1nc2nc(SCC(N)=O)[nH]c2cc1Br	39.2	5.8%	15.8µM*	-4.1%	-12.7%	-0.5%
Cc1ccc(/C=C/c2onc(C)c2S(=O)(=O)N2CCC(C(=O)NCC(C)c3ccccc3)CC2)cc1 (centres undefined)	/	/	0.2%	/	/	/
CCC(C)c1ccc2oc(-c3ccc(NC(=O)Cn4cnc5c(=O)n(C)c(=O)n(C)c54)cc3)nc2c1 (centres undefined)	-26.8	3.6%	11.2µM*	7.9%	?	-0.3%
Cc1nn(Cc2ccccc2)c(C)c1N	-12.0	0.4%	28.2µM*	-29.4%	-4.8%	0.1%
O=C(CSc1nc2ncccc2o1)Nc1ccc(Cl)cc1F	/	/	6.1%	/	/	/
CSc1ccc(CNC(=O)CN2C(=O)C3CCCCN3c3ccc(C(=O)N4CCCC4)cc32)cc1 (centres undefined)	/	/	1.0%	/	/	/
CNc1ccc(/C=C/c2ccccc2)cc1	/	/	4.4%	/	/	/
COc1ccccc1CC(=O)NC1CC(C)(C)NC(C)(C)C1	4.1	1.4%	28.2µM*	-1.5%	?	-0.1%
c1ccc(-n2ncc3c(NCc4ccccn4)ncnc32)cc1	-15.0	/	12.6µM*	2.4%	29.4%	-1.4%
Cn1c(-c2ccccc2)cc2ccccc21	-7.8	-2.5%	1.5%	-6.4%	1.5%	0.0%
COc1cccc(CN2CCc3nc(N4CCN(c5ncccn5)CC4)ncc3C2)c1	/	/	-6.1%	/	/	/
O=c1c(O[C@@H]2O[C@H](CO)[C@H](O)[C@H](O)[C@H]2O)c(-c2ccc(O)c(O)c2)oc2cc(O)cc(O)c12	/	/	/	-4.8%	/	-0.2%
O=C(CN1C(=O)/C(=C\c2cccc(Br)c2)Oc2ccccc21)NCCCN1CCOCC1	15.9	5.9%	-22.1%	-39.5%	9.0%	-0.1%
Cc1ccc([N+](=O)[O-])cc1N=Nc1c(C)[nH]n(C(N)=S)c1=O	24.2	-11.4%	2.3%	-4.7%	5.9%	-1.1%
CN(Cc1ccco1)C(=O)c1ccc2c(c1)N(Cc1ccccc1F)C(=O)c1ccccc1S2	/	/	-16.6%	/	/	/
Cn1ncc(Cl)c1C(=O)N1CCN(c2ccc(Cl)c(Cl)c2)CC1	-4.1	-2.5%	15.8µM*	7.3%	-26.4%	-0.4%
Cc1cccc(OC(=O)CSc2nnc(-c3ccc4c(c3)OCO4)o2)c1C	/	/	237.7%	/	/	/
